# Results: PubChem BioAssay
# Active and inactive are the calls of the source.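 How the source made its calls: active means calcium signal rise more than 3 SD above the low-dose agonist control mean, in both duplicate plates and the primary screen; inactive means the rest.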
# Assay: calcium flux enhancement in mu-opioid HEK293 cells, confirmation, counter-screen for TRPC4 allosteric potentiator project, cell-based, HEK293 mu-opioid receptor line (AID 449724);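 further: HEK293 cells carrying mu-opioid receptor only with no TRPC4 channel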
# Details: Fluo-4 calcium flux, at 10 µM, compound added before EC20 DAMGO stimulus
row,SMILES,outcome
1,COc1cc(C(F)(F)F)nc2c(Br)c(C(C)(C)C)nn12,inactive
2,COc1ccccc1N(C(=O)c1snc(C(N)=O)c1N)C(C(=O)NC1CCCC1)c1ccc2ncccc2c1 (stereo not given),inactive
3,CCc1c(C(=O)N2CCCN(C)CC2)csc1C,inactive
4,O=c1c2ccccc2nc(SCc2ccc([N+](=O)[O-])cc2)n1CCCO,inactive
5,CN1/C(=C\C(=O)C[n+]2ccc3ccccc3c2)C(C)(C)c2ccccc21,inactive
6,CN(C)CCCN(C(=O)c1ccc(S(=O)(=O)N2CCCC2)cc1)c1nc2c(F)cc(F)cc2s1,inactive
7,O=[N+]([O-])c1cccc(N(CC(O)CN2CCCC2)S(=O)(=O)c2ccccc2)c1 (stereo not given),inactive
8,Cc1cc(Nc2cccc(O)c2)c2ccccc2n1,inactive
9,COc1ccc(CN2CCN(Cc3ccc(C(F)(F)F)cc3)CC2)c(OC)c1,inactive
10,O=[N+]([O-])c1ccc(O)c(C2=NNC(c3ccccc3F)C2)c1 (stereo not given),inactive
11,Cn1c(-c2ccccc2)cnc1NCc1ccc(F)cc1,inactive
12,COc1nc(N=C(N)N)nc2ccc(C)cc12,inactive
13,CN(CC(=O)NC1CCCc2ccccc21)C1CCCCC1 (stereo not given),inactive
14,O=C(CSc1nnc(-c2ccc(Cl)cc2Cl)n1C1CCCCC1)N1CCCC1,inactive
15,Cc1ccc(Nc2cc(C)nc3c(C)cccc23)cc1,inactive
16,COc1cc(OC)c(C2N(C)c3ccccc3N2C)cc1OC,inactive
17,O=[N+]([O-])c1cccc(-c2nnc(C3CC3)o2)c1,inactive
18,O=C(NCCN1CCOCC1)c1cc2sccc2n1Cc1ccc(F)cc1,inactive
19,CN(C)CCCNc1c2ccccc2nc2ccccc12,inactive
20,COc1ccccc1Nc1nc(NCC2CCCO2)c2ccccc2n1 (stereo not given),inactive

row,SMILES,outcome
1,CC12CCC(C/C1=N/OC(=O)c1cccc([N+](=O)[O-])c1)C2(C)C (stereo not given),inactive
2,CCN(CC)CCN(C(=O)c1ccccc1OC)c1nc2ccc(F)cc2s1,inactive
3,CCOc1ccccc1N(C(=O)c1snc(C(N)=O)c1N)C(C(=O)NCc1ccccc1)c1ccc(O)cc1 (stereo not given),inactive
4,Cc1cc([N+](=O)[O-])ccc1NCc1ccccc1,inactive
5,Cn1c(-c2ccc(F)cc2)cnc1NCc1ccc(F)cc1F,inactive
6,Nc1cc(N2CCCCC2)c([N+](=O)[O-])cc1Cl,inactive
7,CN(C)C(CNC(=O)c1cccc(C(F)(F)F)c1)c1ccco1 (stereo not given),inactive
8,COc1ccc(CN2CCN(C(=O)c3ccc(F)cc3)CC2)c(OC)c1,inactive
9,COCCn1c(SCc2ccccc2F)nc2ccccc2c1=O,inactive
10,COc1ccccc1C(=O)Nc1ccc2c(c1)CCCN2C(=O)c1cccs1,inactive
11,CCCCn1c(NCc2ccc(N(C)C)cc2)nc2ccccc21,inactive
12,COc1ccc([N+](=O)[O-])cc1NCc1ccco1,inactive
13,Cc1cc(C)c2nc(C)cc(N/N=C/c3ccc(O)cc3)c2c1,inactive
14,Cc1nn(C(=O)CNS(=O)(=O)c2ccccc2)c(C)c1Sc1ccc(Cl)cc1,inactive
15,Cc1n[nH]c(C)c1CCCCOc1ccccc1F,inactive
16,COC(=O)C1=C(C)N(Cc2ccccc2)C(=S)N[C@H]1c1ccccc1,inactive
17,CC1(c2ccccc2)CC(C)(C)N(C(=O)C2CCCO2)c2ccccc21 (stereo not given),inactive
18,CC(OC(=O)CNC(=O)c1ccccc1F)C(=O)Nc1nc(-c2ccccc2)cs1 (stereo not given),inactive
19,CC(OCC(O)CN(C)CCOc1ccccc1)c1ccc(Cl)cc1 (stereo not given),inactive
20,Cc1cc(-c2sccc2C)nc(-n2cccc2)n1,inactive
